Laboratory results published in PubChem BioAssay (NCI).
This is part of a sample that, as a whole, favours compounds with a hit. Of some 83,000 tested, about 20% had one in any assay.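 48-hour exposure, single concentration, 96-well plates; percent growth endpoint where 0 means no net growth. Active: below 10.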 A number with no mark means an inactive call. Calls of active or inactive are those of the source.

Each compound was assayed on HL-60(TB) leukemia (assay: NCI-60 one-dose screen, 48 h (100 = growth as untreated, 0 = no growth, -100 = all killed)). Conditions: 10 µM unless noted.

SMILES | growth
CCOC(=O)C1CCc2c(ccc3ccccc23)N1CCC#N (stereo not drawn) | 110%
Cc1nc2sc(C(=O)Nc3cccc(Cl)c3C)c(N)c2cc1C(C)O (stereo not drawn) | -18.7% (active)
C/C(=C(/c1ccccc1)c1ccc(OCC(O)CN2CCOCC2)cc1)c1ccccc1 (stereo not drawn) | 60.7%
O=C1/C(=C/c2ccc(Cl)cc2)CCC/C1=C\c1ccc(Cl)cc1 | 83%
CCN(CC)CCn1c2ccc(O)cc2c2sc3cc(O)ccc3c(=O)c21 | 38%
Cc1cc(=O)c2cc3nc(-c4cccnc4)oc3c(Br)c2o1 | 84.9%
Nc1nc(N)c2c(n1)NC(c1cccc(Nc3ccnc4cc(C(F)(F)F)ccc34)c1)CC(c1ccc3c(c1)OCO3)=N2 (stereo not drawn) | 76.5%
N#Cc1nc(-c2ccc(Cl)cc2)cc(-c2ccc(Nc3nc(N4CCCCC4)nc(N4CCCCC4)n3)cc2)c1N | 99.2%
CC(CC(CCC(=O)O)(c1ccccc1)c1ccccc1)N(C)C (stereo not drawn) | 109%
Cc1ccc2c(c1)=C/C(=C\c1cc(-c3ccccc3)[nH]c1O)C(=O)N=2 | -4.3% (active)
COc1ccc(-n2nc(C)c3c(Nc4ccc(NC(=O)Nc5c(Cl)cccc5Cl)cc4)ncnc32)cc1 | 97.8%
COc1cc2c(cc1OCCCCN1CCN(CC(=O)Nc3ccc(Cl)cc3C(=O)c3ccccc3Cl)CC1)N=CC1CCCN1C2=O (stereo not drawn) | -72.1% (active)
O=C(C1CCCCC1)[C@@H]1[C@]2(C(=O)NC3CCCCC32)[C@@H]2CCCN2[C@@]12C(=O)NC1CCC(Cl)CC12 (stereo partly drawn) | -65.9% [100 µM] (active)
CCCCCCCCCCCCCCCCCCOc1ccc(CC(=O)OCC[N+]2(C)CCCCC2)cc1 | 83.4%
Cn1c(=O)c2c(-c3ccccc3F)n(-c3ccc4c(c3)OCO4)cc2n(C)c1=O | 90.2%
COc1cc(-c2cc(/C=C/C(C)=O)[nH]n2)cc(OC)c1OC | 66.7%
CNC(=O)c1c(C)oc2cc(Oc3ncnc4cc(OC)c(OC)cc34)ccc12 | 117%

SMILES | growth
CCOC(=O)c1nn(C2CCCCO2)c2ccc(NC(=O)CSc3nc4ccccc4c(=O)[nH]3)cc12 (stereo not drawn) | 118%
COc1ccccc1-n1c(-c2cc(O)ccc2C)cn2c3c(=O)[nH]c(=O)n(C)c3nc12 | 110%
O=C(NCc1cccnc1)/C(=C\c1ccc(Br)cc1)S(=O)(=O)c1ccccc1 | 17.4%
COc1cnc2c(c1)C(=O)c1c-2n(CCCN2CCCC2)c(=O)c2cc(F)ccc12 | -28.7% (active)
Cc1nc(-c2cn3c(n2)-c2ccc(-c4cnn(C(C)(C)C(N)=O)c4)cc2OCC3)n(C(C)C)n1 | 35.7%
C#CCNC(=O)[C@H](Cc1ccccc1)NC(=O)[C@]12CC[C@@H](C(=C)C)[C@@H]1[C@H]1CC[C@@H]3[C@@]4(C)Cc5c([nH]c6ccccc56)C(C)(C)[C@@H]4CC[C@@]3(C)[C@]1(C)CC2 | 93.1%
O=C(O)c1ccc(-n2cc(/C=N/Nc3ccc(Cl)cc3Cl)c(-c3ccccc3)n2)cc1 | -81.8% (active)
CC(=O)c1ccc(Cc2ccc(C(C)=O)s2)s1 | 86.5%
Cc1ccc(C(=O)Nc2ccc(CN3CCN(C)CC3)c(C(F)(F)F)c2)cc1C#Cc1cncc2ncccc12 | -65.1% (active)
O=C(/C=C/C12c3ccccc3C(c3ccccc31)C1C(=O)NC(=O)C12)c1ccc(Cl)cc1Cl (stereo not drawn) | -8.27% (active)
Oc1ccc(N=Nc2ccc(N=Nc3ccccc3)cc2)cc1 | 7.35% (active)
CC[C@]1(O)C[C@@H]2CN(CCc3c([nH]c4ccccc34)[C@@](C(=O)OC)(c3cc4c(cc3OC)N(C)[C@H]3[C@@](O)(C(=O)OC)[C@H](OC(C)=O)[C@]5(CC)C=CCN6CC[C@]43[C@@H]65)C2)C1 | -7.59% (active)
Cc1cc(=O)n(C(=S)Nc2ccc(Cl)cc2)c2cc(O)ccc12 | 111%
CN1CCOCCN(C)Cc2ccc3ccc(cc3c2)CN(C)CCOCCN(C)Cc2ccc3ccc(cc3c2)C1 | 20.7%
COC(=O)[C@]1(C)CC[C@]2(C)CC[C@]3(C)C(=CC(=O)[C@@H]4[C@@]5(C)CCC(=O)NC(C)(C)[C@@H]5CC[C@]43C)[C@@H]2C1 | 1.31% [100 µM] (active)
Cc1nc2cccc(NCCCCC(=O)NO)c2c(=O)n1-c1ccccc1 | 42.8%
